Results taken from ChEMBL document CHEMBL3988442, “University of Dundee, Small-Polar-MMV Screening Library” (2021).
Screen size: about 67,000 compounds; about 300 (0.45%) showed an effect of 50% or more. Only a selection was taken, and strong results are over-represented in it overall.

What follows are compounds tested against Polyketide synthase Pks13 (Mycobacterium tuberculosis (strain ATCC 25618 / H37Rv)) (UniProt I6X8D2) (assay: Mycobacterium tuberculosis Polyketide synthase 13 Thioesterase (PKS13)). Settings: 30 µM.
Chain of Polyketide synthase Pks13 (Mycobacterium tuberculosis (strain ATCC 25618 / H37Rv)) (I6X8D2 whole entry): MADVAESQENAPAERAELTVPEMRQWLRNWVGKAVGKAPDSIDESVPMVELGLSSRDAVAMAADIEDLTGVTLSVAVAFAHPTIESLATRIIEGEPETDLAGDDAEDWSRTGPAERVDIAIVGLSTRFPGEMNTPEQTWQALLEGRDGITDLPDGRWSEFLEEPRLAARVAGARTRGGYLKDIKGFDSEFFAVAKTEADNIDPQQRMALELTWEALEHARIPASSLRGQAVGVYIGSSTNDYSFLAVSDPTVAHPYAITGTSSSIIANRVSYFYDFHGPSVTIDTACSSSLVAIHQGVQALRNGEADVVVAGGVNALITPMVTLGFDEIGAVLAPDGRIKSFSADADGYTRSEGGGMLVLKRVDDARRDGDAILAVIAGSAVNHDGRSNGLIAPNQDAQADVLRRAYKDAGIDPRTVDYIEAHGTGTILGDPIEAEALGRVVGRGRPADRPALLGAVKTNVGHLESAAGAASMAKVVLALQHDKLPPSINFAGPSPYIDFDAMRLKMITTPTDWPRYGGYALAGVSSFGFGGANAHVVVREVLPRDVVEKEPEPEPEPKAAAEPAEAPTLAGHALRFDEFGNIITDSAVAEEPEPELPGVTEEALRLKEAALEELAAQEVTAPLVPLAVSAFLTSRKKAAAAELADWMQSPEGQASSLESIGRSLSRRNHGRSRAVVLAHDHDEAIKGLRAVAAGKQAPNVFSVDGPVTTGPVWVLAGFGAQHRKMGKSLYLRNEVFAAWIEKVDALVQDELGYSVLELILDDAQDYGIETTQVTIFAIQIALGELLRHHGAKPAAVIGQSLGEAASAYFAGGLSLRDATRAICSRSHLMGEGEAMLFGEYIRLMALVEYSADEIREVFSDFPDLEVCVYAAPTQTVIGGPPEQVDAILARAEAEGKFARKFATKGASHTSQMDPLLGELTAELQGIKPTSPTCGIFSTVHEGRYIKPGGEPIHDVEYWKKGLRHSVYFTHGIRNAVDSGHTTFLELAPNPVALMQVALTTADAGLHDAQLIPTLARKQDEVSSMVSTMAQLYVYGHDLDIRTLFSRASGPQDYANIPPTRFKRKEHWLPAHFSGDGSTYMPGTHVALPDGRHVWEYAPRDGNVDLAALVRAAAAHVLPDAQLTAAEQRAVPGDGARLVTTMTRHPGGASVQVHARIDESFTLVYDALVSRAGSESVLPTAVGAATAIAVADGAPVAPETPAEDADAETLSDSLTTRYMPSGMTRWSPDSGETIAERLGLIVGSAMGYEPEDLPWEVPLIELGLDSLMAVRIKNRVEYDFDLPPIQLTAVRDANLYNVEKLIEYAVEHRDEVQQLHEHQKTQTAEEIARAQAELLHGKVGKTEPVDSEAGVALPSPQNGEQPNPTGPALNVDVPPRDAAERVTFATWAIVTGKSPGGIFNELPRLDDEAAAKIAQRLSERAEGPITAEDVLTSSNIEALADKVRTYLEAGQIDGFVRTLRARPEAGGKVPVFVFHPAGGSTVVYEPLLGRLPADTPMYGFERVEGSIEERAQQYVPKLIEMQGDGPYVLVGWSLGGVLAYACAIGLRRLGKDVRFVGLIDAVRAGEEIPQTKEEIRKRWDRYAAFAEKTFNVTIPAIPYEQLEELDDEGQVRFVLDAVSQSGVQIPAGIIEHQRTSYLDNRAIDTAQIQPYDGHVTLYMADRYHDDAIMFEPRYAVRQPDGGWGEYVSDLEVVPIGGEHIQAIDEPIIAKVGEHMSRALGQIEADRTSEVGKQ
Assay type: functional
Set-up: scale not given: in the data most compounds retested in dose-response had high values
CCN(Cc1nc2c(cnn2C)c(=O)[nH]1)c1cccc(F)c1 gave a Percent Effect of -8.73%. Cn1cc(CN2C[C@@H]3COC[C@@H](C(=O)N4CCCCO4)[C@@H]3C2)cn1 was tested, and the Percent Effect was -30.5%. For CCCOc1ccc(CNc2cncc(-n3cccn3)n2)cc1, the Percent Effect was 34.6%. In the case of Cc1cc(C(=O)NCCN2CCC(C)CC2)nn1C(C)(C)C, the Percent Effect is reported as -8.5%. For COCC(=O)NC[C@H]1C[C@@H]2CCN1C[C@@H]2CN1CCc2ccccc2C1, the Percent Effect was -21.5%. Cc1nc(COC[C@@]23CCC[C@@H]2CN(CC2CCOCC2)C3)cs1 showed a Percent Effect of -23.1%. CC(C)N1CCO[C@H]2CN(C(=O)c3ccncc3F)C[C@H]21 gave a Percent Effect of -27%. Work on Cc1ccc(C(=O)N2CCO[C@H]3[C@H](OCC4CCOCC4)CC[C@@H]32)o1 yielded a Percent Effect of -6.47%. With COCCN1C[C@@H]2CCCO[C@@H]2[C@H](N(C)Cc2ccco2)C1 the Percent Effect was -24.6%. Compound COCCN1C[C@H]2[C@@H](C1)N(C(=O)CCc1ccccc1)CC[C@H]2OC has a Percent Effect of -5.76%. CCCn1c(N2CCCC(C)C2)nc2c(C)nn(C)c2c1=O (centres undefined) gave a Percent Effect of 3.25%. For COCCN1CCc2cc(C(=O)N(C)C)c(NC(C)C)nc2CC1, the Percent Effect was -2.98%. O=C(C1CC(=O)N(c2ccccc2Br)C1)N1CCCCCC1 (centres undefined) showed a Percent Effect of -11.4%. With Cc1cc(C(=O)NCc2cc(C)oc2C)no1 the Percent Effect was 59.4%. Cc1nnc([C@H]2CC[C@@H]3[C@@H](CCN3Cc3c(C)noc3C)O2)o1 showed a Percent Effect of -7.83%. For CC(C(=O)NCCOc1ccc2c(c1)OCO2)n1cncn1 (centres undefined), the Percent Effect was -36.9%. Compound CCN1CCN(S(=O)(=O)N2CCCC2)[C@H]2CS(=O)(=O)C[C@H]21 has a Percent Effect of -23.5%. With O=C(CC1CC1)N1C[C@H]2CCN[C@H]2C1 the Percent Effect was 1.79%. In the case of CCc1n[nH]c(C2CN(C(=O)c3ncoc3CC)CCO2)n1 (centres undefined), the Percent Effect is reported as -48.2%. Compound Cc1cc(CNC(=O)c2ccno2)c(C)o1 has a Percent Effect of -13.1%. For Cc1nc([C@H]2C[C@@H]3CCN(Cc4scnc4C)C[C@H]3O2)no1, the Percent Effect was -27.4%. CCOC(=O)[C@@H]1[C@@H](c2ccccc2)CN2CCN(C(=O)C3CC3)C[C@H]12 showed a Percent Effect of -34.9%. CC(NC(=O)NCC(C)(C)C(N)=O)c1nc(-c2ccccc2)cs1 (centres undefined) showed a Percent Effect of 55.9%. CC(C)CN1C(=O)CO[C@@H]2CN(C(=O)N3CCOCC3)C[C@H]21 showed a Percent Effect of -27.7%. Work on CC(C)c1nccc([C@@H]2C[C@@H]3CCN(Cc4ccco4)C[C@H]3O2)n1 yielded a Percent Effect of -17.2%. In the case of CC1=N[C@@]2(CC[C@@H]3CN(S(C)(=O)=O)C[C@@H]32)C(=O)N1CC(C)C, the Percent Effect is reported as 75.9%. CNc1cncc(C2CCCN2c2cc(C)ncn2)n1 (centres undefined) gave a Percent Effect of 55%. CCOc1c(Cl)cccc1NS(=O)(=O)c1cc(C)c(C(=O)O)s1 was tested, and the Percent Effect was -18.8%. CCS(=O)(=O)N1CCc2cc(C(=O)NC)c(NCC3CC3)nc2CC1 was tested, and the Percent Effect was 23.6%. Compound Cc1ccc(CNC(=O)C2CCCCN2C(=O)OC(C)(C)C)cn1 (centres undefined) has a Percent Effect of 56.8%. With CCOc1cc(C)ccc1NS(=O)(=O)c1cc(C)c(C(=O)O)s1 the Percent Effect was -26.3%. OCCCNc1nc(O)c2c(n1)-c1ccccc1CC21CCCCC1 showed a Percent Effect of 13.8%. Work on Cc1nnc([C@@H]2CC[C@@H]3[C@@H](CCN3Cc3ccccn3)O2)o1 yielded a Percent Effect of -21.9%. Compound CN(C)C[C@@H]1CCC[C@@H]2CN(c3cccnc3)C[C@@H]21 has a Percent Effect of -20.9%. Work on Cc1cc(-c2cnn(CCNC(=O)c3snnc3C)c2C2CC2)on1 yielded a Percent Effect of 90.2%. CC(=O)c1ccc(N2CCCC(CO)(CCc3ccccc3)C2)nc1 (centres undefined) gave a Percent Effect of 55.1%. With COc1ccc(C(=O)Nc2cccc(SC)c2)c(OC)n1 the Percent Effect was -19.8%. Compound Cc1cn2c(=O)c(-c3ccnc(N4CCC[C@@H]4CO)n3)cnc2s1 has a Percent Effect of 72.5%. Cc1cc(C)c2cc(CNC(C)C)c3nn(C)c(=O)n3c2c1 was tested, and the Percent Effect was 52.3%. COc1ccnc(N2C[C@@H]3CC[C@H](C2)N(CC2CC2)C3)n1 showed a Percent Effect of -40.5%. Cc1c(C(=O)N2CCS(=O)(=O)CC2)nnn1-c1ccc2ncccc2c1 showed a Percent Effect of -29.1%. OCC1(Cc2cccc(Cl)c2)CCCN(c2ncccn2)C1 (centres undefined) gave a Percent Effect of 20.3%. With Cc1ncc2c(n1)CN(CC1CCCCO1)CC2 (centres undefined) the Percent Effect was -13.3%. In the case of CNC(=O)c1cnc(/C=C/c2cc(OC)cc(OC)c2)s1, the Percent Effect is reported as 54.2%. Work on Cc1noc(C)c1CN1CC[C@@H]2O[C@@H](COCC3CC3)CC[C@@H]21 yielded a Percent Effect of -31.2%. O=C(c1ccc(COc2ccccc2Cl)o1)N1N=CCC1(O)C(F)(F)F (centres undefined) gave a Percent Effect of 37.5%. In the case of CCc1nc(C2CCCN2C(=O)c2nc(C)n3ccccc23)no1 (centres undefined), the Percent Effect is reported as 75.3%. For CNC(=O)c1cnc(/C=C/c2cc(OC)c(OC)c(OC)c2)s1, the Percent Effect was 17.9%. O=C(c1ccccc1)C1CCN(c2cncc(-n3cccn3)n2)CC1 gave a Percent Effect of 75.5%. CCOc1cc(/C=C/c2ncc(C(=O)O)s2)cc(Br)c1OC gave a Percent Effect of 17.1%. For O=C(c1ncccn1)N1C[C@H]2CCC[C@@]2(COCc2ccncc2)C1, the Percent Effect was -14.6%. With CN1CCc2cc(C(=O)N(C)C)c(NCC3CC3)nc2CC1 the Percent Effect was -5.51%. Nc1nccc(N2CCCC(CO)(CCOc3ccccc3)C2)n1 (centres undefined) showed a Percent Effect of -23.1%. CC(C)c1cc(C(=O)N2CCN(CC3CC3)[C@@H]3CS(=O)(=O)C[C@@H]32)on1 was tested, and the Percent Effect was -6.23%. COc1ccc(-n2nnnc2C(C)(C)Nc2ccc(C)cc2C)cc1 showed a Percent Effect of -14.4%. With CC1(C(=O)NCc2cccnc2Oc2ccc(F)c(F)c2)CCCNC1 (centres undefined) the Percent Effect was 63.7%. O=C([C@@H]1C[C@@H]2CCN(Cc3ccccn3)C[C@H]2O1)N1CCCO1 gave a Percent Effect of -7.04%. In the case of C[C@@H]1C[C@@H]2CCN(C(=O)c3ccncn3)C[C@H]2O1, the Percent Effect is reported as -3.96%. In the case of O=C(c1cnco1)N1C[C@@H]2CC[C@H](Oc3ccccc3F)[C@@H]2C1, the Percent Effect is reported as 6.58%. In the case of COCC(=O)N1CCC(c2cc(C(F)(F)F)n3ccnc3n2)CC1, the Percent Effect is reported as 61.5%. Cc1ccc(S(=O)(=O)n2ccn(C(=O)CC(C)C)c2=O)cc1 was tested, and the Percent Effect was 10.8%. Work on Cc1csc2ncc(-c3ccnc(N4CCCC4)n3)c(=O)n12 yielded a Percent Effect of 137%. In the case of CC(C)=CCN1C[C@H]2CC[C@@H]1CN(S(=O)(=O)c1cccnc1)C2, the Percent Effect is reported as 7.63%. In the case of CN1CCN(Cc2nc3ccccc3[nH]2)[C@H]2CS(=O)(=O)C[C@H]21, the Percent Effect is reported as -21.3%. CS(=O)(=O)NCc1cc(-c2cc(F)cc(F)c2)nc(N2CCCC2)n1 showed a Percent Effect of 22.1%. Work on CC(=O)c1ccc(N2CCCC(CO)(Cc3ccccc3F)C2)nc1 (centres undefined) yielded a Percent Effect of -9.09%. In the case of CCCNCc1cc2c(C)cc(C)cc2n2c(=O)n(C)nc12, the Percent Effect is reported as 33.4%. Cc1ccc(C(=O)N2C[C@H](OCc3cccnc3)[C@H]3COC[C@H]32)cn1 was tested, and the Percent Effect was -11.8%. Work on COc1cccc(N2CCN(C(=O)C(C)Oc3ccccc3)CC2=O)c1 (centres undefined) yielded a Percent Effect of -5.21%.
